# The full list was thinned out, with hits kept by preference.
# Shiga inhibitor = Shiga toxin inhibition | Vero cells, Shiga toxin protein synthesis inhibition reporter | inhibition, % at 38.7 µM | 290,000 tested, 9.2% active | AID 2315; in the data active means inhibition mostly above about 28%, no sharp cut-off; inactive means mostly below about 43%; further: 0% is about no effect
# TbPYK inhibitor = T. brucei pyruvate kinase inhibition | Q57TT1 | TbPYK enzyme, Kinase-Glo Plus ATP luminescence, 45 min | Potency, µM (highest dose often 76.8 µM), inactives show top-dose activity, negative = inhibition, usual class: inhibitors | 410,000 tested, 0.12% active; further: potency means the concentration at half of the fitted maximal effect; on the % scale 0 is the no-effect control and ±100 the full control effect; nearly all actives have a fitted effect of over 50% in size
#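 Glycolytic pyruvate kinase of T. brucei was incubated with substrate, test compound and 130 uM ADP for 45 minutes at room temperature. Luminescent Kinase-Glo Plus signal was measured after 10 minutes.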
# Giardia FBPA inh = blocks Giardia fructose-bisphosphate aldolase activity; A8B2U2; purified Giardia FBPA; Potency, µM (top dose mostly 59.6 µM), for inactives: at the top dose activity, negative = inhibition, hits mostly inhibitors; 290,000 tested, 0.71% active; further: potency means the concentration at half of the fitted maximal effect; on the % scale 0 is the no-effect control and ±100 the full control effect; nearly all actives have a fitted effect of over 55% in size
#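 Giardia FBPA (40 nM reagent) was preincubated 10 min at RT with compound (up to 57.5 uM final), then substrate plus GAPDH/TPI/NAD/arsenate coupling system with diaphorase/resazurin was added; resorufin fluorescence (525/598 nm) was read after 20 min.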
# LmPK inh = blocks Leishmania mexicana pyruvate kinase activity. 290,000 tested, 0.37% active. Potency, µM (highest dose often 57.5 µM), without a hit: at the top dose activity change, negative = inhibition, actives largely listed as inhibitors. purified LmPK, Kinase-Glo ATP luminescence, 1 h; further: potency means the concentration at half of the fitted maximal effect; on the % scale 0 is the no-effect control and ±100 the full control effect
# Target sequence (Q27686 whole entry, looked up): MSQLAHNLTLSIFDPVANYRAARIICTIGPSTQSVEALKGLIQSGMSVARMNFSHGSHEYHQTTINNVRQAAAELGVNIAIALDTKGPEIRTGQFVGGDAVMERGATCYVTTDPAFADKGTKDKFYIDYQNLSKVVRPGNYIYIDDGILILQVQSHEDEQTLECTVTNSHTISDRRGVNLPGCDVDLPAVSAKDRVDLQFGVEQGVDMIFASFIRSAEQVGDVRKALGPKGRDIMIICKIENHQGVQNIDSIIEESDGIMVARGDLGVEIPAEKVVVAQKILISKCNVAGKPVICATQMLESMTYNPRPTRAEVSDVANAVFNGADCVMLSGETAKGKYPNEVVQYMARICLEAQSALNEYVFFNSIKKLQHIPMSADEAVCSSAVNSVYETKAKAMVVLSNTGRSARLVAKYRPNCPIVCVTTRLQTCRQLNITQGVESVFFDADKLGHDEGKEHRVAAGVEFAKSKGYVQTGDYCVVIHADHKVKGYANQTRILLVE
#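 Kinase-Glo luminescence read after 1 h RT reaction of 0.1 nM LmPK with 0.5 mM PEP and 0.1 mM ADP. Activity scaled between uninhibited and enzyme-free controls.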
# Cycloheximide cs = affects cycloheximide protein synthesis inhibition readout, counter-screen. cell reporter, cycloheximide protein synthesis inhibition counterscreen. max response, %. 300,000 tested, 12% active; in the data active means max response mostly above about 13%, no sharp cut-off; inactive means mostly below about 14%; further: read at 38.3 µM for the half of the compounds with a filed dose; 0% is about no effect
# RE007 growth inh = less growth of the S. pombe RE007 Vpr strain; S. pombe RE007 Vpr strain, BacTiter-Glo ATP luminescence, 24 h; Potency, µM (doses to about 92.2 µM), inactives show at the highest dose activity change, negative = less growth, hits mostly inhibitors; 360,000 tested, 0.21% active; active means well fitted falling curve with a large enough effect; inconclusive means small, poorly fitted or top-dose-only effect; inactive means no such curve, though single readings can be large or run the other way; further: potency means the concentration at half of the fitted maximal effect; on the % scale 0 is the no-effect control and ±100 the full control effect; nearly all actives have a fitted effect of over 50% in size
#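 Fission yeast RE007 carrying one integrated HIV-1 vpr copy, seeded at OD 0.01 in PMG+AL medium with 23 nL pinned compound. Grown 24 h at 30 degrees; viability read by BacTiter-Glo luminescence after 5 min.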
# * hit, by the source's call; u = inconclusive; x = no result given; + = active, no number; [ ] = remark or other dose. Unless noted, the call rests on the fitted dose curve; in most records, active means well fitted curve in the direction sought with a large enough effect; inconclusive means small, poorly fitted or top-dose-only effect, or another doubt; inactive means no such curve, though single readings can be large; an effect the other way counts as inactive or inconclusive.
SMILES,Shiga inhibitor,TbPYK inhibitor,Giardia FBPA inh,LmPK inh,Cycloheximide cs,RE007 growth inh
CC(=O)N1C=Cc2c(c(C)c3c([nH]c4ccccc43)c2C)C1,25,x,-22%,2%,17*,x
Cc1cccc(-n2nnc(C(=O)NCc3ccccc3)c2N)c1,30,7%,-8%,-1%,12*,-10%
COc1ccccc1NC(=O)CCn1nc(-c2ccccc2)c2ccccc2c1=O,x,3%,x,x,x,x
COc1ccccc1NC(CC(=O)c1ccccc1)C(=O)OCC(=O)c1ccc(F)cc1 (centres undefined),60*,-17%,-5%,2%,49*,-13%
Cc1ccc(N=C2NC(=O)/C(=C\c3cccs3)S2)cc1C,72*,-5%,-6%,-2%,28*,-16%
CC#CCN1c2ccccc2[C@]23C[C@@H](C(=O)OC)N(S(=O)(=O)c4c(C)noc4C)C2=NC(C(=O)OC)=C(C(=O)OC)[C@H]13,x,x,-2%[12.9 µM],-5%[11.5 µM],x,x
O=C(O)CCC(=O)N1CCN(c2nc3ccccc3s2)CC1,-36,-9%,-3%,-21%,-1,-1%
Cc1ccc(CNC(=O)c2ccc(Br)o2)cc1,75,-4%,-7%,2%,20*,6%
CCOC(=O)c1c(C)oc2nc(C)nc(NCCCN3CCN(c4ccccc4OC)CC3)c12,x,-1%,x,x,x,x
CC(=O)c1ccc(NC(=S)NCCc2ccccn2)cc1,21*,-5%,1%,-11%,43*,-1%
C/C(=N\Nc1ccccc1C(=O)O)c1ccncc1,43*,0%,-12%,0%,18*,16%
COc1ccc2[nH]cc(CCNc3ccnc(-c4ccccc4Cl)n3)c2c1,x,x,-5%,x,x,x
CN(C)c1ncc2nc(-c3cc(F)cc(F)c3)c(=O)n(Cc3cccs3)c2n1,x,1%,6%,x,x,x
CSc1ccc(CCNC(=O)C(C)n2c(C)c3cnn(-c4ccccc4)c(=O)c3c2C)cc1 (centres undefined),x,-6%,x,x,x,x
CCc1nc(SCC(=O)Nc2ccc(NC(C)=O)cc2)n[nH]1,x,-2%,x,x,x,x
CC(=O)OC1C[C@]2(C)C(C(C)=O)CCC2C2CCC3=CC(=O)CC[C@@]3(C)C12 (some centres undefined),x,x,8%,x,x,x
COc1cccc(-n2c(C)nc3c(cnn3-c3ccc(C)c(C)c3)c2=O)c1,x,0%,x,x,x,x
Cc1cc(Cl)ccc1OCCCC(=O)NCCN1C(=O)S/C(=C\c2cccnc2)C1=O,40,-5%,-21%,3%,31*,-23%
COc1cc(-c2ccc(-[n+]3nc(-c4ccccc4)nn3-c3ccc([N+](=O)[O-])cc3)c(OC)c2)ccc1-[n+]1nc(-c2ccccc2)nn1-c1ccc([N+](=O)[O-])cc1,x,0%,x,x,x,x
COc1ccc(/C=N/NC(=O)CCn2nnc3ccccc32)cc1,53*,4%,8%,1%,20*,-2%
C(=N\Nc1nc(Nc2ccccc2)nc(N2CCCCC2)n1)/c1ccco1,32*,x,-3%,3%,28*,x
O=C(NCc1ccccc1)c1ccc(Cl)cc1,12,4%,-1%,-1%,17,-14%
c1ccc(SCc2nc3ccccc3s2)nc1,81*,-6%,-12%,-5%,33*,-21%
CCOc1ccc(C(=O)Nc2ccc(-c3nc4ccccc4s3)c(C)c2)cc1OCC,x,4%,x,x,x,x
C=CCN1C(=O)NC(=O)/C(=C/c2cccn2C)C1=O,-22,5%,6%,-6%,-3,-16%
SMILES,Shiga inhibitor,TbPYK inhibitor,Giardia FBPA inh,LmPK inh,Cycloheximide cs,RE007 growth inh
COc1ccccc1C/C(N)=N/OC(=O)c1cccs1,40,0%,0%,0%,18*,-19%
COc1ccccc1CNc1ncnc2ccc(-c3ccc(C(=O)N(C)C)cc3)cc12,x,x,3%,x,x,x
COc1ccc(C(=O)NCC23C=CC(O2)C2C(=O)N(Cc4ccccc4)C(=O)C23)cc1 (centres undefined),-3,-2%,2%,0%,-3,25µM*
CCn1nc(C(=O)N[C@@H](CCSC)c2nc3ccccc3[nH]2)c2ccccc2c1=O,23,5%,-4%,16%,25*,13%
O=c1oc2ccccc2nc1/C=C(\O)c1ccccc1,104*,2%,u,9%,63*,-24%
Cc1ccc(C)c(CN2C(=O)c3ccccc3Sc3ccc(C(=O)NCc4ccc5c(c4)OCO5)cc32)c1,-7,-7%,x,x,-7,x
N[C@H](C(=O)O)[C@@H]1C[C@@H]1C(=O)O,x,x,-3%,x,x,x
CCOc1ccc(NC(=O)Cn2c(=O)n(CCCCCC(=O)NCc3ccccc3)c(=O)c3sccc32)cc1,x,-8%,x,x,x,x
COc1ccc(CCNC(=O)c2cc3c(=O)n(C)c4ccccc4c3s2)cc1OC,x,3%,x,x,x,x
Cc1cccn2cc(CCNC(=O)c3cccs3)nc12,33,0%,14%,-1%,18*,-18%
O=C(COc1ccc2ccc(=O)oc2c1)Nc1ccc2c(c1)OCCO2,9,-4%,-2%,1%,13*,-10%
COC(=O)c1[nH]c2ccccc2c1NC(=O)c1ccccc1[N+](=O)[O-],-4,3%,1%,7%,-1,-18%
CC(C)C[C@H](NC(=O)CNC(=O)[C@H](CCC(N)=O)NC(=O)[C@H](Cc1ccc(O)cc1)NC(=O)[C@@H](NC(=O)[C@H](Cc1ccc(O)cc1)NC(=O)CNC(=O)[C@@H](N)CCCN=C(N)N)C(C)C)C(=O)O,-6,x,5%,x,-3,x
O=C(COc1ccc(Cl)cc1Cl)OCn1nnc2ccccc2c1=O,-14,4%,1%,5%,2,12%
CCCCCn1cc2c(c1-c1ccccc1Br)c(=O)n(C)c(=O)n2C,x,4%,x,x,x,x
Cc1c(C)n(CCc2ccccc2)c2ncnc(NCCCN(C)C)c12,28*,6%,5%,-3%,18,10%
Cc1ccc(-c2nc3nc4ccccc4nc3n2Cc2ccco2)cc1,63*,-12%,1%,-10%,52*,4%
CCC(C)N1C(=O)S/C(=C/c2ccc3c(c2)n(C)c(=O)n3C)C1=O (centres undefined),69,3%,-1%,9%,30*,3%
CCC(C)NC(=O)c1c(C)oc2nc(C)nc(N3CCOCC3)c12 (centres undefined),x,-3%,x,x,x,x
COc1ccc2c(c1)O[C@H](c1ccc3c(c1)OCO3)[C@@H](OC(=O)NS(=O)(=O)c1ccc(C)cc1)C2=O,x,x,4%,x,x,x
Cc1ccc(/C=N/Nc2nc3ccccc3[nH]2)s1,+,-9%,6%,u,45*,-4%

# Assay outcomes (PubChem)
